Pf growth 48h: inhibits P. falciparum growth in the first generation, 48 h. AID 504832. 5.9% of 310,000 active. P. falciparum luciferase growth in erythrocytes, 48 h. Potency, µM (titrated, usually from 28.7 µM), hits mostly inhibitors
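Compounds are pin-transferred into medium, infected erythrocytes (2% hematocrit, 0.1% parasitemia final) are added, and plates sit one parasite generation at 37 C in 5% CO2. Detection reagent is then added and luminescence measured.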
LmPK inh: LmPK (Leishmania mexicana) enzyme inhibition; purified LmPK, Kinase-Glo ATP luminescence, 1 h; Potency, µM (highest dose often 57.5 µM), actives largely listed as inhibitors; 0.37% of 290,000 active
Target sequence (Q27686 whole entry, looked up): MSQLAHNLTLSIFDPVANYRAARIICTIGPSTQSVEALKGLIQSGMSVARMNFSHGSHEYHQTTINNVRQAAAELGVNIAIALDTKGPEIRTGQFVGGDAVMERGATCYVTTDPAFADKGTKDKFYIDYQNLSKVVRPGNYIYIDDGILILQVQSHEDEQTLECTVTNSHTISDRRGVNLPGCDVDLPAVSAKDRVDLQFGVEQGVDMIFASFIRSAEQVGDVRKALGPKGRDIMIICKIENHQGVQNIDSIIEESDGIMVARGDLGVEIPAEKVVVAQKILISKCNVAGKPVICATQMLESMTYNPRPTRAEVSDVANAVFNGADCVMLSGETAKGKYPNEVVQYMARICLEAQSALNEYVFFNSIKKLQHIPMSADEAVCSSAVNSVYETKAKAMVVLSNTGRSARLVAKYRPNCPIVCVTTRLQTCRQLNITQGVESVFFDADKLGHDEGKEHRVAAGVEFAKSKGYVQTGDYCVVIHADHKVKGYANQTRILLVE
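In 50 mM imidazole pH 7.2 with 7 mM MgCl2, LmPK (0.1 nM) turned over PEP (0.5 mM) and ADP (0.1 mM) for 1 h at room temperature. Luciferase read-out of ATP.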
CHX counter: counter-screen for Shiga toxin inhibitors: cycloheximide protein synthesis inhibition | cell reporter, cycloheximide protein synthesis inhibition counterscreen | max response, % | 12% of 300,000 active; in the data active = max response mostly above about 13%, no sharp cut-off; inactive = mostly below about 14%; note: read at 38.3 µM for the half of the compounds with a filed dose
Shiga toxin inh: inhibitors of Shiga toxin in Vero cells; AID 2315; 9.2% of 290,000 active; inhibition, % at 38.7 µM; Vero cells, Shiga toxin protein synthesis inhibition reporter; in the data active = inhibition mostly above about 28%, no sharp cut-off; inactive = mostly below about 43%
Pf growth 96h: P. falciparum growth inhibition at 96 hours. Potency, µM (series often up to 28.7 µM), actives largely listed as inhibitors. P. falciparum luciferase reporter growth, 96 h. 6.9% of 320,000 active
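P. falciparum expressing integrated firefly luciferase, in erythrocytes at 2% hematocrit, 0.05% parasitemia, incubated with compounds 96 h at 37 C, 5% CO2. Growth inhibition read as loss of luminescence; two-generation exposure targets delayed-death apicoplast inhibitors.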
Each line names hits and unclear results; the compound was inactive in the other large screens. The list is not random: actives were taken first. Their share in the collection is about 22%. Unless noted, calls come from the whole dose curve; as a rule, active = well fitted inhibition curve with a large enough effect; inconclusive = small, poorly fitted or top-dose-only effect, or another doubt; inactive = no such curve, though single readings can be large or run the other way.

Cc1ccc(-c2nc(NCCN(C)C)c3ccccc3n2)cc1	Pf growth 48h inconclusive, CHX counter 18.2
O=C(c1ccco1)N(Cc1cccc([N+](=O)[O-])c1)c1ccc(Br)cc1	Pf growth 96h inconclusive
COc1ccc(CNC(=O)c2cccc(N(C)C)c2)cc1	Pf growth 96h 1.9µM
O=C(O)c1cccc(NC(=O)c2ccc3c(c2)C(=O)N(C2CCCCC2)C3=O)c1	CHX counter 44, Shiga toxin inh 108
CC1CC(C)(C)CC2(C1)NC(=O)N(CC(=O)Nc1cc([N+](=O)[O-])ccc1F)C2=O (centres undefined)	Pf growth 48h inconclusive (no result: LmPK inh, CHX counter, Shiga toxin inh)
CCc1noc(C)c1C(=O)Nc1nc(-c2cc(C)ccc2C)c(C)s1	Pf growth 48h inconclusive, Pf growth 96h 10.4µM
CCCCOc1ccc(C(=O)NCC(=O)NC2CCC(C)CC2)cc1 (centres undefined)	none (no result: LmPK inh, CHX counter, Shiga toxin inh)
Fc1ccc(NC(=S)Nc2ccccc2OC(F)F)cc1Cl	Pf growth 48h inconclusive, Pf growth 96h inconclusive
CSCCC(NC(=O)c1ccco1)C(=O)NCc1ccc2c(c1)OCO2 (centres undefined)	none (no result: LmPK inh, CHX counter, Shiga toxin inh)
C=C1C(=O)O[C@@H]2C[C@@H](C)[C@@H]3C=CC(=O)[C@@]3(C)[C@@H](OC(=O)CC(=O)O[C@H]3[C@@H]4C(=C)C(=O)O[C@@H]4C[C@@H](C)[C@@H]4C=CC(=O)[C@]43C)[C@H]12	Pf growth 48h 1.04µM, Pf growth 96h 1.31µM
Clc1ccc2c(c1)-c1nnc(Br)n1-c1ccccc1S2	Pf growth 48h 10.4µM, Pf growth 96h inconclusive
O=C(Nc1cccc(Cl)c1)Nc1nc(-c2ccccc2)cs1	Pf growth 96h inconclusive
CCOC(=O)CNc1nc(-c2ccncc2)nc2ccccc12	Pf growth 48h inconclusive
COc1ccccc1NC(=O)CCN1C(=O)C2C3CCC(C3)C2C1=O (centres undefined)	Pf growth 96h inconclusive
O=C(CN1CCN(Cc2ccccc2F)CC1)Nc1ccccc1Cl	none
O=C(CSc1nnnn1-c1ccccc1)c1ccc(O)cc1O	CHX counter 14
CN(C)CCNc1cc(-c2ccncc2)nc2ccccc12	Pf growth 48h 11.7µM, Pf growth 96h 3.29µM
COc1ccc(NC(=O)c2cccc(S(=O)(=O)NCc3ccco3)c2)c(OC)c1	none (no result: LmPK inh, CHX counter, Shiga toxin inh)
COc1ccc(C(=O)C[n+]2cc(-c3ccc(OC)cc3)n3c2CCCC3)cc1	Pf growth 48h 1.2µM, Pf growth 96h 1.5µM
O=[N+]([O-])c1ccccc1-c1cc(-c2cc(Cl)ccc2O)n[nH]1	Pf growth 48h inconclusive, CHX counter 22
COc1cc(C2C(C#N)=C(C)NC(C)=C2C#N)cc(OC)c1OC	Pf growth 48h 9.3µM, Pf growth 96h 12µM
CC(C)c1ccccc1OCC(O)CN1CCN(S(=O)(=O)c2ccc([N+](=O)[O-])cc2)CC1 (centres undefined)	Pf growth 48h 3.7µM, Pf growth 96h 2.62µM
COc1n[nH]c(C(=O)Nc2nc3ccccc3s2)c1[N+](=O)[O-]	CHX counter 33, Shiga toxin inh 75
CN(CC(=O)NCCN1CCN(Cc2ccccc2)CC1)S(=O)(=O)c1cccc2nsnc12	Pf growth 48h inconclusive
CC(=O)Nc1ccc(N2CCN(c3ccc(F)cc3)CC2)cc1	none
COc1ccccc1C(=O)NNC(=O)c1ccncc1	Pf growth 96h inconclusive
CN1CCN(NC(=O)Nc2cccc(F)c2)CC1	CHX counter 11, Pf growth 96h inconclusive
COC(=O)[C@@H](Cc1c[nH]c2ccccc12)NC(=O)c1cc(=O)[nH]c2ccccc12	none
CC1CCCCN1C(=O)CSc1nc(C2CC2)nc2ccccc12 (centres undefined)	Pf growth 48h inconclusive
COc1ccc(-c2nnc(-c3cccnc3)o2)cc1OC	none (no result: Pf growth 48h)
COc1ccc([C@@H]2CNC(=O)C2)cc1OC1CCCC1	none (no result: LmPK inh, CHX counter, Shiga toxin inh)
CCOC(=O)c1c(NC(=O)Nc2ccc(Cl)cc2)sc(C)c1C	none
S=c1[nH]nc(C2CCCCC2)n1/N=C/c1c(Cl)cccc1Cl	LmPK inh inconclusive
O=C(NCCN1CCOCC1)c1cccc(S(=O)(=O)NCc2ccccc2)c1	none (no result: LmPK inh, CHX counter, Shiga toxin inh)
O=C(COC(=O)c1ccc(O)cc1)Nc1cc(C(F)(F)F)ccc1N1CCOCC1	none (no result: LmPK inh, CHX counter, Shiga toxin inh)
COCC(C)n1c(SCC(=O)N2CCCCC2)nc2ccccc2c1=O (centres undefined)	none
CN(C)S(=O)(=O)c1cccc(NC(=S)NC(=O)C2CCCCC2)c1	CHX counter 41.2, Shiga toxin inh 66.7
Cc1snc(SCC(=O)c2ccc(Cl)cc2)c1C#N	CHX counter 35, Shiga toxin inh 58
COc1cccc(-c2nc3ccccc3s2)c1O	CHX counter 27.3
Cc1cc(C)n(CCO)c(=O)n1	Pf growth 96h 2.33µM
O=C(NC(Cc1ccccc1)C(=O)O)/C(=C/c1ccc(Cl)cc1)NC(=O)c1ccco1 (centres undefined)	none
c1ccc(CN2CCC(Nc3nc(-c4cccs4)nc4ccccc34)CC2)cc1	Pf growth 48h 5.2µM, Pf growth 96h 5.2µM
O=C(CCCSc1ccc(Cl)cc1)Nc1ccccc1O	CHX counter 26.9
N/C(=N\OC(=O)CCCc1ccccc1)c1ccc(Br)cc1	none
CCC1(CC)NC(=O)N(CC(=O)OCC(=O)Nc2ncc(Cl)cc2Cl)C1=O	none (no result: LmPK inh, CHX counter, Shiga toxin inh)
COc1ccc(-c2nnc(Nc3ccc(OC)c(C(=O)N4CCCCC4)c3)c3ccccc23)cc1	Pf growth 48h 5.22µM, Pf growth 96h inconclusive
Cc1ccc(C(=O)NCc2ccc3c(c2)CCO3)cc1C	CHX counter 22, Shiga toxin inh 57
Cc1ccc(C(=O)COc2nc(C)cc(C)c2C#N)cc1	Pf growth 96h inconclusive
Cc1ccc2nc3c(cc2c1)c(NC(=O)C(C)(C)C)nn3CC(C)C	Pf growth 48h 13µM, Pf growth 96h 1µM
C=CCNc1nc(-c2cccc(OC)c2O)nc2ccccc12	Pf growth 48h inconclusive, Pf growth 96h inconclusive
COc1ccc(CNc2nc3ccc(C)cc3s2)c(OC)c1OC	Pf growth 48h inconclusive, CHX counter 15, Shiga toxin inh 41
COc1ccc(NC(=S)N2CCC(NC(=O)c3ccc(F)cc3)CC2)cc1	none
COc1ccc(S(=O)(=O)N2CCOCC2)cc1NC(=O)Cc1ccccc1Cl	none
COc1cccc(NC(=O)NCc2ccccn2)c1	CHX counter 17, Shiga toxin inh 30, Pf growth 96h 2.1µM
CC1Sc2ccc(S(=O)(=O)NCCc3ccc(Cl)cc3)cc2NC1=O (centres undefined)	none
O=C(C1CC(=O)N(c2ccc(F)cc2)C1)N1CCC(c2nc3ccccc3[nH]2)CC1 (centres undefined)	Pf growth 48h inconclusive, Pf growth 96h 8.3µM (no result: LmPK inh, CHX counter, Shiga toxin inh)
OCC[C@@H]1C[C@H](O)[C@@H](O)[C@]2(CCc3ccccc3CO2)O1	none
COc1ccc(OC)c(S(=O)(=O)n2ccc(C)n2)c1	none
Cc1nn(C)cc1/C=N/O	none (no result: Pf growth 96h)
N#C/C(C(=O)N1CCCCC1)=C1\Nc2ccccc2S1	CHX counter 36.7, Shiga toxin inh 58.0
CN(C)CCCNS(=O)(=O)c1ccc(N2CCN(Cc3ccc4c(c3)OCO4)CC2)c([N+](=O)[O-])c1	Pf growth 48h 11.7µM, Pf growth 96h 9.28µM
Nc1ccc(-c2nc3cc(N)ccc3o2)cc1	CHX counter 38.2, Shiga toxin inh 37.8
O=C1c2ccccc2C(Nc2ccc(S(=O)(=O)N3CCCCCC3)cc2)N1c1ccccn1 (centres undefined)	none (no result: Pf growth 48h)
NCCCC[C@H](NC(=O)[C@@H](Cc1ccccc1)NC(=O)[C@H](Cc1c[nH]c2ccccc12)NC(=O)[C@@H](CCCCN)NC(=O)[C@@H](Cc1c[nH]c2ccccc12)NC(=O)[C@@H](N)Cc1cnc[nH]1)C(N)=O	none (no result: Pf growth 48h, LmPK inh, Pf growth 96h)
CCCCN(Cc1ccco1)C(=O)C1CCCN(c2ncnc3c2nc2n3CCCCC2)C1 (centres undefined)	Pf growth 48h 9.3µM
